Assay results reported in article PMC4336329 (PLoS ONE, 2015).
The whole screen tested about 310,000 compounds, of which about 14,000 (4.5%) showed an effect of 50% or more. The effect is printed as a negative number. Shown is part of a subset that was picked to be rich in strong results.

The compounds below were run against human ether-à-go-go-related gene (hERG) potassium channel (human, UniProt Q12809) (assay: primary screen, population patch clamp on CHO cells stably expressing hERG; higher = less effect of the substance).
Sequence of human ether-à-go-go-related gene (hERG) potassium channel (Q12809 whole entry, looked up): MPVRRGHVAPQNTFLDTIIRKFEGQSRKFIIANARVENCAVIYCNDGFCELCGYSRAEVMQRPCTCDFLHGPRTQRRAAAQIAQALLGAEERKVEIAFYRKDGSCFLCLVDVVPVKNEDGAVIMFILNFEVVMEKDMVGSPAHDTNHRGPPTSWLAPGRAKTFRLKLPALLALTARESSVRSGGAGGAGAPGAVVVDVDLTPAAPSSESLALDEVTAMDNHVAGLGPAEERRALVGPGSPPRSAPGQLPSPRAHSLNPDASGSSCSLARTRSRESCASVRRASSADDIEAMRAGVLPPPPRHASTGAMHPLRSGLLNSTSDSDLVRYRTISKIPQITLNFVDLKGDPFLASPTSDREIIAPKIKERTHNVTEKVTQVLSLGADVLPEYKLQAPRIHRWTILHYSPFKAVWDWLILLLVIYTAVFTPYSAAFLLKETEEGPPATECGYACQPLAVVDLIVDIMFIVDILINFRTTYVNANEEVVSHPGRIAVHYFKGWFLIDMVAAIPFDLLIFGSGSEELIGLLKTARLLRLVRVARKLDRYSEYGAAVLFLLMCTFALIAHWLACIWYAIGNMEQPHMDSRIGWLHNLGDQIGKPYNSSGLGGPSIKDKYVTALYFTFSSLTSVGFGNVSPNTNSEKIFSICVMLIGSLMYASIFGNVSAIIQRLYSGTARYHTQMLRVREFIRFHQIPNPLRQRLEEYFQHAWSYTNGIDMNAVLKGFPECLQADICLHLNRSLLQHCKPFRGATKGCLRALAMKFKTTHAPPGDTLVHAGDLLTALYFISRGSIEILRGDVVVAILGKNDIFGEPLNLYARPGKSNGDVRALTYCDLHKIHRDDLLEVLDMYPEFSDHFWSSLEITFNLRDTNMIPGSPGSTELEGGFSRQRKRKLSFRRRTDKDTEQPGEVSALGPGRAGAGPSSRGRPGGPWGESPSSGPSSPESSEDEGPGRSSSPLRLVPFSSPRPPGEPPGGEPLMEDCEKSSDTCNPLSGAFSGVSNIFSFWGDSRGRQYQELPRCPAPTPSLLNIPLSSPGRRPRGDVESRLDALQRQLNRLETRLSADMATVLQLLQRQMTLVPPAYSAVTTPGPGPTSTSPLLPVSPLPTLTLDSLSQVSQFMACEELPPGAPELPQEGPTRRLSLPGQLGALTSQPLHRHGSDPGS
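Note: peak tail current of the secondary pulse compared with the same well before compound.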

SMILES	hERG current change (%, negative = inhibition) at 10uM [%]
C=CCNC(=O)CN1N=C(c2ccc(C)cc2)CCC1=O	-44.3
CN(CCNC(=O)c1ccc(CS(=O)(=O)c2ccc(Br)cc2)o1)CCc1ccccc1	-77.5
COc1ccc(N(CC(O)Cn2c(C)nc3ccccc32)S(=O)(=O)c2ccccc2)cc1 (centres unmarked)	4.8
OC(CNCCNc1ncccc1C(F)(F)F)Cn1ccc2ccccc21 (centres unmarked)	-45.3
NC(=S)N=Nc1c(O)n(CCCl)c2ccc(Br)cc12	-27.4
COC(=O)c1ccc(CNC(=O)COC(=O)c2cc(Cl)nc(Cl)c2)cc1	8.69
Cn1c(N)c(C(=O)COc2ccc(Cl)cc2Cl)c(=O)n(C)c1=O	2.07
COc1ccc(C2=Nn3c(nnc3-c3ccccc3)SC2)cc1OC	7.08
COCc1ccc(CN2CCCC(CCC(=O)NCc3cccc(OC)c3)C2)o1 (centres unmarked)	-23.5
CO/N=C(\Cn1ncc(N2CCCC2)c(Cl)c1=O)c1ccc(Cl)cc1	-64
CCOC(=O)C1(CC2CCCCO2)CCN(Cc2cc(F)ccc2-n2cccn2)CC1 (centres unmarked)	-57.1
Cc1ccc(C(=O)NNC(=O)c2ccc(Br)s2)cc1S(=O)(=O)N1CCOCC1	-26.2
O=C(C[n+]1ccn(-c2ccccc2)c1)c1ccc([N+](=O)[O-])cc1.[Br-]	-61.3
COc1ccc(Cl)cc1NC(=O)CN(C)C(=O)c1cc(=O)c2ccccc2o1	-28
CCN1CCN(c2ncc(C(=O)Nc3ccccc3C(=O)OC)c3ccccc23)CC1	-47.2
N#CC1=C(SCc2ccccc2)NC(=O)CC1c1ccco1 (centres unmarked)	10.9
O=C(CN1CCN(S(=O)(=O)c2ccc(Cl)s2)CC1)N1CCOCC1	14.4
O=C(C(=O)N1CCN(c2ccccc2)CC1)c1c[nH]c2ccccc12	4.09
O=C(NC1CCCC1)c1ccc(CS(=O)(=O)Cc2ccccc2F)o1	-7.89
O=C1NC(=O)/C(=C\c2cn(CC(=O)N3CCOCC3)c3ccccc23)S1	11.7
CCN(CC(=O)Nc1ccc2c(c1)OCCO2)Cc1cc(=O)n2ccsc2n1	3.88
Cc1cc(C)c2c(n1)nn1c(C)c(CCC(=O)NCc3ccco3)c(C)nc21	-12.1
O=C(Nc1ccccc1N1CCCCC1)C1=COCCO1	-32.6
O=C1N(Cc2cccc(Cl)c2)C[C@@H]2C[C@@H](c3cccn3-c3cccnc3)N3CCC[C@@]123	-35.7
O=C(Nc1nc(N2C(=O)c3ccccc3C2=O)n(-c2ccccc2)n1)c1ccc(Cl)cc1	-7.9
Cc1ccc(S(=O)(=O)N(C)CC(=O)OCC(=O)NCCN2C(=O)CSC2=O)cc1	-9.67
COc1cc2c(cc1OC)C(c1ccc(Br)cc1)NC(=O)C2 (centres unmarked)	12.1

SMILES	hERG current change (%, negative = inhibition) at 10uM [%]
Cc1cccc(/C=N/NC(=O)c2cccc(NC(=O)c3ccccc3)c2)n1	0.172
CCc1ccc(-c2cc3c(=O)n(CC(=O)NCCCN4CCN(Cc5ccccc5)CC4)nc(C)n3n2)cc1	-22.7
Cc1ccc(N2CC(C(=O)Nc3ccc(C)c(S(=O)(=O)N(C)C)c3)CC2=O)cc1 (centres unmarked)	-25.2
CN(C)CCNc1nc(-c2ccco2)c2c(c1C#N)CC(C)(C)OC2	-55.7
CN(CC(=O)Nc1ccc(F)c(F)c1F)C(=O)C1CCCC1	1.05
O=C1C2=C(CCCC2)C(=O)N1CNc1ccccc1	16.3
Cc1ccccc1OCC(O)CN1CCN(c2ccc(Cl)cc2)CC1 (centres unmarked)	-66.3
NC(=O)CSc1nnc(-c2ccccn2)n1Cc1ccco1	4.36
O=C(CSc1nc2ccccc2n1-c1ccccc1)Nc1ncc(Cl)cc1Cl	12.1
COc1ccc(/C=C2/C(=O)N=C(N)N2C)cc1OC	7.3
O=C(CN1CCOCC1)Nc1cccc(C(F)(F)F)c1	-3
COCCNC(=O)COc1ccc(C)cc1C	10.4
Cc1ccc2c(c1)cc(CN(Cc1ccco1)C(=O)N1CCOCC1)c1nnnn12	-14.7
N#Cc1cccc(NC(=O)Cc2ccccc2)c1	13.6
CN(C)C(=C(C#N)C#N)N1CCN(c2ccc(Cl)cc2)CC1	-48.3
O=Cc1cc([N+](=O)[O-])ccc1N1CCN(Cc2ccc3c(c2)OCO3)CC1	-67.5
Oc1ccc(N=Nc2ccc3c(c2)OCCO3)c(O)c1	22.6
CC[C@H](C)[C@H](NC(=O)OCc1ccccc1)C(=O)OCC(=O)N(C)CC(=O)Nc1ccccc1Cl	-64.5
C=CCNC(=S)Nc1ccc(N(C)C)cc1	-6
CCCN(CCC)S(=O)(=O)c1ccc(N2CCCC2=O)c([N+](=O)[O-])c1	-19.3
Cc1ccc(N(CC(=O)NCCSc2nc3ccccc3s2)S(=O)(=O)c2ccccc2)c(C)c1	-42.1
CCC1CCCCN1CCCNC(=O)c1ccc(/C=C2/Sc3ccccc3NC2=O)cc1 (centres unmarked)	-76.9
CCOC(=O)/C(=C/c1ccc(F)cc1)NC(C)=O	-7.91
O=C(COC(=O)c1ccc(F)cc1F)Nc1cccnc1Cl	-56.3
CN(Cc1ccccn1)C(=O)C1CCC(=O)N(Cc2cccc(C(F)(F)F)c2)C1 (centres unmarked)	-15.7
O=C(O)CCC(=O)NNc1nc(-c2ccccc2)c2cc(Cl)ccc2n1	14.4
